Assay results as given in ChEMBL document CHEMBL1961873, “Compounds: GSK PKIS; Assays: Nanosyn kinase panel” (2012).

What was measured:
[1] = molecular target: Serine/threonine-protein kinase pim-2 (Homo sapiens) (UniProt Q9P1W9); settings: at 1 µM;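 also: each value is a mean of the inhibition measurements against the kinase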
[2] = molecular target: Serine/threonine-protein kinase pim-3 (Homo sapiens) (UniProt Q86V86); settings: at 0.1 µM
[3] = molecular target: Serine/threonine-protein kinase pim-3 (Homo sapiens) (UniProt Q86V86); settings: at 1 µM
[4] = molecular target: T1, MAP kinase-activated protein kinase 5 (Homo sapiens) (UniProt Q8IW41); settings: at 0.1 µM
T1 sequence (whole entry): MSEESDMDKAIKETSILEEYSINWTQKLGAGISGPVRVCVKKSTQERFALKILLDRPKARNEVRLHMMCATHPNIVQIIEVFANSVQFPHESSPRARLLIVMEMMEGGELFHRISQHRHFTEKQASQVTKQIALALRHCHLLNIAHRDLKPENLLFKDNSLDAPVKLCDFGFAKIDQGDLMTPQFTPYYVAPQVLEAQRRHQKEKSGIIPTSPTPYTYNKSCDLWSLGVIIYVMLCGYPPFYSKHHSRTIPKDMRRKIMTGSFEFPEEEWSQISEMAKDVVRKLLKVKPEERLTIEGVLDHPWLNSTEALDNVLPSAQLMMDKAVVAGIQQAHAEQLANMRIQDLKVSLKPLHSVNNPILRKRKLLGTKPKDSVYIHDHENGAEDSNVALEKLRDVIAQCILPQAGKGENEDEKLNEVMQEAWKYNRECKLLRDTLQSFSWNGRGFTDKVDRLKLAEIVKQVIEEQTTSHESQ

[5] = molecular target: T1, MAP kinase-activated protein kinase 5 (Homo sapiens); settings: at 1 µM
[6] = molecular target: Serine/threonine-protein kinase SIK1 (Homo sapiens) (UniProt P57059); settings: at 0.1 µM
[7] = molecular target: Serine/threonine-protein kinase SIK1 (Homo sapiens) (UniProt P57059); settings: at 1 µM
[8] = molecular target: Serine/threonine-protein kinase SIK2 (Homo sapiens) (UniProt Q9H0K1); settings: at 0.1 µM
[9] = molecular target: Serine/threonine-protein kinase SIK2 (Homo sapiens) (UniProt Q9H0K1); settings: at 1 µM
[10] = molecular target: T2, Serine/threonine-protein kinase TBK1 (Homo sapiens) (UniProt Q9UHD2); settings: at 0.1 µM;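 also: values are the mean TBK1 inhibition, taken from the GSK PKIS screening data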
T2 sequence (whole entry): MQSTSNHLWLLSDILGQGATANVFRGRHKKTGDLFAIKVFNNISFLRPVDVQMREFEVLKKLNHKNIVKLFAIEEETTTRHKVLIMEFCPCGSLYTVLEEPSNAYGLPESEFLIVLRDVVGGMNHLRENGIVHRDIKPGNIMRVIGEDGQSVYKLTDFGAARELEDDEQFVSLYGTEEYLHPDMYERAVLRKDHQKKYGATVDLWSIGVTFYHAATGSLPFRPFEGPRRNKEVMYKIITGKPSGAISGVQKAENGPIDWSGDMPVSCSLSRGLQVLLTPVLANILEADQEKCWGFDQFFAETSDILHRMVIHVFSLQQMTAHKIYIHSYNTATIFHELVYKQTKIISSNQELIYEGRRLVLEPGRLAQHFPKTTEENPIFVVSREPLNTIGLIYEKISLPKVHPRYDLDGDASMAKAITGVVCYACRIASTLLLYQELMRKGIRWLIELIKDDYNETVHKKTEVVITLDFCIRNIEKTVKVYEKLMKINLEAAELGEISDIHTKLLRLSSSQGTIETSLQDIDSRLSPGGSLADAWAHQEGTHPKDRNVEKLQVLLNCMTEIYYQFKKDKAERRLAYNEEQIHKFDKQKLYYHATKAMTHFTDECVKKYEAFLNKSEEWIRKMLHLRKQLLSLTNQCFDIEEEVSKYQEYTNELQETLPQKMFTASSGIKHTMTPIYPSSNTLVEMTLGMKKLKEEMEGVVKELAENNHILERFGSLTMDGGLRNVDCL

Serine/threonine-protein kinase SIK1 (Homo sapiens), sequence (P57059 whole entry): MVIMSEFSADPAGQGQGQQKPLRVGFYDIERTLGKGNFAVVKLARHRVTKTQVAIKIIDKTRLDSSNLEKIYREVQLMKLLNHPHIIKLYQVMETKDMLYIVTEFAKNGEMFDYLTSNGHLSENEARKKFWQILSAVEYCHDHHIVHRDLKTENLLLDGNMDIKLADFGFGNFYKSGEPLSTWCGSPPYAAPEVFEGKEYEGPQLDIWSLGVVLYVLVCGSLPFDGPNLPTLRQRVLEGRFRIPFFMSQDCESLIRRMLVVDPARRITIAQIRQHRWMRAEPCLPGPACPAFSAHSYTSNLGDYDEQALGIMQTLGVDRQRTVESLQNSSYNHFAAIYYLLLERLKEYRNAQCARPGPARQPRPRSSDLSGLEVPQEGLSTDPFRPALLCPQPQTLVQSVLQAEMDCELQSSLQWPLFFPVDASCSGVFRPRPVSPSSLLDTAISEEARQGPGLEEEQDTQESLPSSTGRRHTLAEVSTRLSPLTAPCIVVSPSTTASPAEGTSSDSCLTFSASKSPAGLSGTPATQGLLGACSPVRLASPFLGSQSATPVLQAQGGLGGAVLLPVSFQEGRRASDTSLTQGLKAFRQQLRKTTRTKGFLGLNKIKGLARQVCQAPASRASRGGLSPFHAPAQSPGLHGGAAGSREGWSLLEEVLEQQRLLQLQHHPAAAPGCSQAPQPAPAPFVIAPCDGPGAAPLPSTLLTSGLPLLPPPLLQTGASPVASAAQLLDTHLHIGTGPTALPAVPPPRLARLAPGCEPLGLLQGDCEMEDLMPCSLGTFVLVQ
Serine/threonine-protein kinase SIK2 (Homo sapiens), sequence (Q9H0K1 whole entry, looked up): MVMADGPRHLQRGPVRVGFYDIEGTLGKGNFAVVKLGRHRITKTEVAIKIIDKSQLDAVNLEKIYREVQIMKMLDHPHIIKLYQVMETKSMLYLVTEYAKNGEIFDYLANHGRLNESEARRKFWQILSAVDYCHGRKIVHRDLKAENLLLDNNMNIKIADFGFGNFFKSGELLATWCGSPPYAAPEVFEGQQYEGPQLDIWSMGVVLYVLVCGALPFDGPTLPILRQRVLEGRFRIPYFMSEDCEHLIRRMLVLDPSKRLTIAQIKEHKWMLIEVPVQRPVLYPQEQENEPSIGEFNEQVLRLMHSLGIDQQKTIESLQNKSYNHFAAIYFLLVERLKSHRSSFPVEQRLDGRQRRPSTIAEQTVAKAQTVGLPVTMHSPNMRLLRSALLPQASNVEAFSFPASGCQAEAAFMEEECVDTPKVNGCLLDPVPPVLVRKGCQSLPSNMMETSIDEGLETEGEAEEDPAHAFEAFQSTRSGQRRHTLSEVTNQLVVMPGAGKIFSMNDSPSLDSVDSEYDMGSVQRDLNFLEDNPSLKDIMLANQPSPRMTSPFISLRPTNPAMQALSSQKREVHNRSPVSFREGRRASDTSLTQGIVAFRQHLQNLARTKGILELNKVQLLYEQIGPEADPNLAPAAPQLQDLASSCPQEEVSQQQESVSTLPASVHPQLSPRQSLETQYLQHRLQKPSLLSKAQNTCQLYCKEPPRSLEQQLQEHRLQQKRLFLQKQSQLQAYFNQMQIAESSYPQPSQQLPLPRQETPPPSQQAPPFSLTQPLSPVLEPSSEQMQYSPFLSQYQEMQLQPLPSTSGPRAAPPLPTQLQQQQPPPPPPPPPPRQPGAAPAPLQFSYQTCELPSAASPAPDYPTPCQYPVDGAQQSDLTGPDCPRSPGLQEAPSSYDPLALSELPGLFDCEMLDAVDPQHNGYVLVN
Serine/threonine-protein kinase pim-2 (Homo sapiens), sequence (Q9P1W9 whole entry, looked up): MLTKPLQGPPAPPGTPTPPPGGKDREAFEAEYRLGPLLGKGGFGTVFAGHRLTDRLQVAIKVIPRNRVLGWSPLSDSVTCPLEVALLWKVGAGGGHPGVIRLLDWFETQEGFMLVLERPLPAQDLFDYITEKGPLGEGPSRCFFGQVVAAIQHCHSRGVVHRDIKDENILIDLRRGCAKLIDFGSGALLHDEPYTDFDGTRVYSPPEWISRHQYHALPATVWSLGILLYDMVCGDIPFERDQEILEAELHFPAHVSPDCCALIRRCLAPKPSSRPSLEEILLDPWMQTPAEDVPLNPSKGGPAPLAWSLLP

| Compound | inhibition [1] [%] | inhibition [2] [%] | inhibition [3] [%] | inhibition [4] [%] | inhibition [5] [%] | inhibition [6] [%] | inhibition [7] [%] | inhibition [8] [%] | inhibition [9] [%] | inhibition [10] [%] |
| --- | --- | --- | --- | --- | --- | --- | --- | --- | --- | --- |
| COc1ccccc1Nc1ncc(-c2ccccc2)o1 | 0.53 | 0.22 | 0.86 | 2.09 | 1.9 | -1.04 | 14.1 | 1.94 | 5.2 | 1.18 |
| COC(=O)Nc1nc2cc(Oc3cccc(NC(=O)Nc4cc(C(F)(F)F)ccc4F)c3)ccc2[nH]1 | 0.76 | 0.14 | 0.51 | -0.26 | -2.14 | 0.37 | 2.51 | -0.54 | 3.76 |  |
| c1cnn2ncc(-c3ccnc(Nc4ccc5c(c4)OCCO5)n3)c2c1 | 4.39 | 0.84 | 16.2 | 1.78 | 2.58 | 9.87 | 20.4 | 11.1 | 17.7 | 3.41 |
| Cc1nn(C)c2cc(N(C)c3ccnc(Nc4cccc(S(N)(=O)=O)c4)n3)ccc12 | 0.81 | 0.16 | -0.2 | 0.87 | 1.23 | 9.49 | 55.3 | 7.91 | 24.3 | 2.88 |
| CCn1c(-c2nonc2N)nc2c(C#CC(C)(C)O)nc(OC[C@@H](N)c3ccccc3)cc21 | 2.38 | 0.56 | 5.51 | -0.92 | -1.02 | 1.01 | 0.3 | -1.91 | 1.75 | 0.4 |
| Nc1ncnc2occ(-c3ccc(NC(=O)Nc4cc(C(F)(F)F)cc(C(F)(F)F)c4)cc3)c12 | 0.27 | -1.29 | -2.53 | 0.61 | 0.59 | 1.96 | 2.47 | 3.48 | 4.42 | -0.65 |
| Fc1cccc(COc2ccc(Nc3ncnc4sc(-c5cccs5)cc34)cc2Cl)c1 | 1.54 | 0.47 | 1.27 | 0.51 | 0.8 | 0.72 | 7.28 | 2.25 | -2.41 | 0.83 |
| CCc1cccc(NC(=O)Nc2ccc(Oc3ccc4nc(NC(=O)OC)[nH]c4c3)cc2)c1 | -0.24 | 1.1 | 3.52 | 0.32 | 0.96 | 2.06 | 2.27 | 1.99 | 0.48 | 0.31 |
| CC1=C(C(=O)Nc2ccc3[nH]ncc3c2)C(c2ccc3ccccc3c2)CC(=O)N1 (centres undefined) | 0.77 | -0.19 | 0.74 | 0.65 | 1.3 | 4.02 | 1.28 | 5.77 | 4.09 | -1.92 |
| O=C1NC(=O)C(N2CCc3ccccc32)=C1c1ccc(Cl)cc1 | 0.77 | -1.28 | -2.25 | 1.12 | 0.55 | 5.76 | 7.18 | 1.33 | 5.15 | 3.01 |
| COc1cc2ncn(-c3cc(O[C@@H](C)c4ccccc4Cl)c(C(N)=O)s3)c2cc1OC | 0.91 | 0.03 | 4.24 | 1.26 | 1.22 | 6.27 | 18.1 | 2.99 | 12 | 4.39 |
| CCn1c(-c2nonc2N)nc2c(C#CC(C)(C)O)nc(CN3CCCC3)cc21 | 1.6 | -0.35 | 0.7 | -0.65 | -1.46 | -1.04 | 0.38 | -6.78 | -1.41 | 1.77 |
| Cn1cc(C=C2C(=O)Nc3cccnc32)c2ccccc21 | 3.47 | 0.47 | 11.5 | 0.25 | 1.48 | -0.28 | 9.48 | 2.86 | 4.37 | 2.42 |
| CS(=O)(=O)CCNCc1ccc(-c2ccc3ncnc(Nc4ccc(OCc5cccc(F)c5)c(C(F)(F)F)c4)c3c2)o1 | 0.66 | 0.74 | 0.16 | 1.63 | 2.16 | 0.39 | 9.67 | 2.19 | 10.8 | 1.68 |
| Cc1nnc(-c2ccc(C)c(-c3ccc(C(=O)Nc4cccc(C#N)c4)cc3)c2)o1 | 0.22 | 0.95 | 2.47 | 0.95 | 0.82 | 3.54 | 4.65 | 4.14 | 3.76 | 5.08 |
| NCc1ccc(-c2nc(-c3ccc(Cl)c(O)c3)c(-c3ccncc3)[nH]2)cc1 | 1.13 | -1.17 | -0.73 | -0.17 | -1.34 | 0.32 | 3.96 | -0.81 | 8.19 | -1.21 |
| CNC(=O)c1cncc(/C=C/c2c(Cl)cccc2Cl)c1 | -0.92 | 1.26 | 7.42 | 1.11 | 1.46 | 11.9 | 50.9 | 2.71 | 17.3 | 2.82 |

| Compound | inhibition [1] [%] | inhibition [2] [%] | inhibition [3] [%] | inhibition [4] [%] | inhibition [5] [%] | inhibition [6] [%] | inhibition [7] [%] | inhibition [8] [%] | inhibition [9] [%] | inhibition [10] [%] |
| --- | --- | --- | --- | --- | --- | --- | --- | --- | --- | --- |
| O=C1NC(=O)C(c2ccccc2Cl)=C1Nc1cccc(O)c1 | 0.28 | -0.32 | -0.95 | 0.71 | 0.06 | 1.46 | 5.5 | 8.17 | 10.7 | 2.04 |
| COc1cc2c(cc1Nc1nc(N3CCc4ccccc43)c3cc[nH]c3n1)N(C(=O)CN(C)C)CC2 | 0.38 | -0.4 | -1.08 | 0.04 | -1.65 | 3.24 | 7.48 | 2.51 | -3.15 | 0.22 |
| NS(=O)(=O)c1ccc(N/N=C2\C(=O)Nc3ccc(C(=O)NCCc4c[nH]cn4)cc32)cc1 | 24.7 | 4.71 | 44.7 | 1.41 | 2.5 | 11.7 | 32.5 | 6.36 | 16.9 | 3.67 |
| CN1CCC(C(=O)Nc2n[nH]c3nnc(-c4ccccc4)cc23)CC1 | 1.49 | -0.11 | 3.84 | 1.41 | 3.73 | 7.3 | 7.57 | 6.82 | 8.16 | 2.09 |
| CS(=O)(=O)CCNCc1nc(-c2ccc3ncnc(Nc4ccc(F)c(Cl)c4)c3c2)cs1 | -0.01 | 0.66 | 6.45 | 0.35 | 1.43 | 8.44 | 8.78 | 3.22 | 2.57 | 1.85 |
| NS(=O)(=O)c1cccc(-c2ccc3c(NC(=O)C4CC4)n[nH]c3c2)c1 | 0.35 | -1.61 | 1.3 | -0.5 | 0.65 | -8.4 | -0.1 | -0.65 | -7.23 | 0.24 |
| Nc1nc(-c2ccccn2)c(-c2ccc3ncccc3n2)s1 | 0.01 | 0.6 | 2.63 | 1.31 | 1.64 | 4.91 | 3.52 | 4.07 | 4.74 | 2.8 |
| COc1ccc(-c2coc3ncnc(N)c23)cc1 | 1.01 | -0.83 | -1.2 | 0.93 | 0.22 | 1.16 | 10.4 | 5.46 | 7.65 | -0.45 |
| COc1cccc(-n2ncc3c(N/N=C/c4cccc(F)c4)ncnc32)c1 | -2.82 | -0.58 | -0.78 | 0.63 | 0.71 | 5.56 | 11.9 | 5.11 | 14.4 | 1.92 |
| Nc1ncnc2occ(-c3ccc(NC(=O)Nc4cccc(C(F)(F)F)c4)cc3)c12 | 0.72 | 0.78 | 0.9 | 1.67 | 1.36 | -0.49 | 9.69 | 4.8 | 3.6 | 3.95 |
| COc1cc(C=NNc2ncnc3c2cnn3-c2ccccc2)ccc1O | 2.11 | -0.48 | -0.21 | 0.22 | -0.53 | 5.32 | 18.5 | 7.72 | 20.4 | 3.55 |
| COc1ccc(COc2ccc(Cc3cnc(N)nc3N)cc2OC)cc1 | 3.29 | 2.12 | 0.23 | -0.2 | -1.74 | -2.62 | 2.92 | -5.52 | -1.07 | 2.12 |
| COc1ccc2cc(-c3c(-c4ccncc4)nc(-c4ccc([S+](C)[O-])cc4)n3C)ccc2c1 (centres undefined) | 0.99 | -1.77 | -3.85 | 0.94 | -0.4 | 2.62 | 1.89 | 0.52 | 5.27 | -2.09 |
| COc1cc2ncn(-c3cc(O[C@H](C)c4ccccc4Cl)c(C(N)=O)s3)c2cc1OC | 0.96 | 2.36 | 12.4 | 2.09 | 4.22 | 12.6 | 53.1 | 10.9 | 24.8 | 3.11 |
| COC(=O)Nc1nc2cc(Oc3ccc(NC(=O)Nc4cccc(C(=O)O)c4)cc3)ccc2[nH]1 | -2.76 | 1.29 | 3.84 | 0.42 | 1 | 3.75 | 1.25 | -0.04 | 2.04 | 0.81 |
| CC1=C(C(=O)Nc2ccc3[nH]ncc3c2)C(c2ccc(F)cc2)NC(=O)N1 (centres undefined) | -0.13 | 0.21 | -0.69 | 2.17 | 0.76 | 0.84 | 3.8 | 3.04 | 1.13 | 2.82 |
